About 2,000 (36%) of roughly 5,500 compounds were called active. Inconclusive results (about 18%) are left out. Cut-off read from the data, not from the text of the source: active = normalized growth mostly below about 0.91 (no sharp cut-off); inconclusive = no clear call, values can overlap the other calls; inactive = mostly above about 0.92. Some of the results follow.
Assay: chemical genetic growth profiling, strain panel (AID 1159580);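 note: tested at 20 µM; growth read once vehicle control cultures reached saturation at 30 °C; 1 = growth at the plate median or of vehicle wells; lower values mean less growth of the strain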
Details: growth OD

Measured: normalized growth

Cc1cc(C)c2c(-n3cccc3)c(C(=O)c3ccc(Cl)cc3)sc2n1
inactive: S. cerevisiae deletion strains, locus YAL013W, strain DEP1, stronger effect = lower value 0.996 | S. cerevisiae deletion strains, locus YBR229C, strain ROT2, stronger effect = lower value 1.01 | S. cerevisiae deletion strains, locus YCL061C, strain MRC1, stronger effect = lower value 1 | S. cerevisiae deletion strains, locus YDL101C, strain DUN1, stronger effect = lower value 0.979 | S. cerevisiae deletion strains, locus YDR150W, strain NUM1, stronger effect = lower value 0.9 | S. cerevisiae deletion strains, locus YEL061C, strain CIN8, stronger effect = lower value 1 | S. cerevisiae deletion strains, locus YGR078C, strain PAC10, stronger effect = lower value 1.01 | S. cerevisiae deletion strains, locus YGR229C, strain SMI1, stronger effect = lower value 0.99 | S. cerevisiae deletion strains, locus YHR030C, strain SLT2, stronger effect = lower value 0.884 | S. cerevisiae deletion strains, locus YHR087W, strain rtc3, stronger effect = lower value 0.98 | S. cerevisiae deletion strains, locus YJL187C, strain SWE1, stronger effect = lower value 1.01 | S. cerevisiae deletion strains, locus YJR043C, strain POL32, stronger effect = lower value 1.01 | S. cerevisiae deletion strains, locus YJR075W, strain HOC1, stronger effect = lower value 0.987 | S. cerevisiae deletion strains, locus YLR039C, strain RIC1, stronger effect = lower value 0.903 | S. cerevisiae deletion strains, locus YLR058C, strain SHM2 (second series), stronger effect = lower value 1.01 | S. cerevisiae deletion strains, locus YLR085C, strain ARP6, stronger effect = lower value 0.961 | S. cerevisiae deletion strains, locus YLR262C, strain YPT6, stronger effect = lower value 0.95 | S. cerevisiae deletion strains, locus YML094W, strain GIM5, stronger effect = lower value 0.935 | S. cerevisiae deletion strains, locus YMR219W, strain ESC1, stronger effect = lower value 1.01 | S. cerevisiae deletion strains, locus YMR263W, strain SAP30, stronger effect = lower value 0.997 | S. cerevisiae deletion strains, locus YMR307W, strain GAS1, stronger effect = lower value 0.891 | S. cerevisiae deletion strains, locus YNL153C, strain GIM3, stronger effect = lower value 0.984 | S. cerevisiae deletion strains, locus YNL298W, strain CLA4 (second series), stronger effect = lower value 0.984 | S. cerevisiae deletion strains, locus YNL322C, strain KRE1, stronger effect = lower value 0.997 | S. cerevisiae deletion strains, locus YNR030W, strain Alg12, stronger effect = lower value 0.95 | S. cerevisiae deletion strains, locus YPL055C, strain LGE1, stronger effect = lower value 0.957 | S. cerevisiae deletion strains, locus YPL241C, strain CIN2, stronger effect = lower value 1 | S. cerevisiae deletion strains, locus YPR135W, strain CTF4, stronger effect = lower value 0.893 | S. cerevisiae strains, strain wild type, stronger effect = lower value 0.986
